# Source: PubChem BioAssay (NCATS)
# Inconclusive results are not listed. The source made the active and inactive calls. Unless noted, the call rests on the fitted dose curve.
# Experiments:
# [1] = qHTS drug screen for cell cycle checkpoint inhibitors in PARPi-resistant BRCA-mutant ovarian cancer cell lines. (AID 1963452); conditions: PEO1/OlaR viability, CellTiter-Glo luminescence, 96 h; for Z-AUC: stronger effect = lower value; further: potency means the concentration at half of the fitted maximal effect
# Outline: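 PEO1, PEO4 and PEO1/OlaR ovarian cancer cells, 600 per well, exposed 96 h at 37C to a dilution series. Viability read by CellTiter-Glo luminescence, normalized to DMSO and empty wells; activity summarized as Z-AUC.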
# [2] = KB-8-5-11 P-gp reporter qHTS against the NCATS DSHEA and TCM libraries (AID 1919977; active means well fitted curve in the direction sought with a large enough effect; an effect the other way counts as inactive or inconclusive; further: 0% is about no effect); conditions: KB-8-5-11 cells; series mostly up to 26.1 µM
# Outline: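 CellTiter-Glo luminescence after ~72 h exposure at 37C gave viability of KB-8-5-11 cells, the P-gp-overexpressing subline. Substances were titrated; colchicine was omitted from assay medium.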
# [3] = qHTS profiling for inhibitors of Plasmodium falciparum proliferation (AID 504749; active means well fitted curve in the direction sought with a large enough effect; an effect the other way counts as inactive or inconclusive;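 further: 0% = DMSO vehicle and full inhibition = artemisinin control; nearly all actives have a fitted effect of over 60% in size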); conditions: P. falciparum in erythrocytes, SYBR Green DNA, 72 h, at 28.7 µM (top of the series)
# Outline: (§1)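 P. falciparum-infected erythrocytes (0.3% parasitemia, 2.5% hematocrit final) were exposed to compounds for 72 h at 37 C in 5% CO2, then lysed with SYBR Green buffer overnight at room temperature; parasite DNA fluorescence was normalized to artemisinin and DMSO controls.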
# 3D7 = assay: as above; conditions: P. falciparum in erythrocytes, SYBR Green DNA, 72 h; series mostly up to 28.7 µM
# Outline: as §1
# AS120 = assay: as above; conditions: P. falciparum in erythrocytes, SYBR Green DNA, 72 h; series mostly up to 28.7 µM
# Outline: as §1
# [4] = qHTS for identification of novel therapeutic agents for treatment of microphthalmiaassociated transcription factor (MiT) renal cell carcinoma (RCC) (AID 1963991); conditions: CellTiter-Glo, 48 h; for z-score: stronger effect = lower value; further: potency means the concentration at half of the fitted maximal effect
# Outline: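 Curves over 11 concentrations were fitted to CellTiter-Glo luminescence, scaled between empty wells (0%) and DMSO (100%) viability. Cells were UOK109, UOK124 and UOK145 TFE3-fusion RCC lines at 500/well, exposed 48 hours at 37 C.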
# [5] = measured here: PEO1 parental Z-AUC
# [6] = TFE3-RCC UOK109 viability, measured here: UOK109 Z-AUC
# [7] = TFE3-RCC viability, measured here: UOK124 Z-AUC
# [8] = TFE3-RCC viability, measured here: UOK145 Z-AUC
smiles,measurement,setting,value
COC1=C[C@@H]2[C@@H]3Cc4ccc(OC)c(O)c4[C@]2(CCN3C)CC1=O,Z-AUC,[1],0.716 (inactive)
same,Z-AUC,[1]; [5],0.742
same,Z-AUC,[1]; measured here: PEO4 Z-AUC,0.886
O=C(N[C@H]1CN2CCC1CC2)c1ccc(Cl)cc1,Z-AUC,[1],-0.714 (inactive)
same,Z-AUC,[1]; [5],0.355
same,Z-AUC,[1]; measured here: PEO4 Z-AUC,-0.659
CC(C)(O)C(=O)Nc1ccc([N+](=O)[O-])c(C(F)(F)F)c1,Z-AUC,[1],1.27 (inactive)
same,Z-AUC,[1]; [5],0.567
same,Z-AUC,[1]; measured here: PEO4 Z-AUC,0.85
CC(C)[C@H]1C(=O)N[C@H](CO)Cc2c[nH]c3cccc(c23)N1C,Z-AUC,[1],0.277 (inactive)
same,Z-AUC,[1]; [5],-0.654
same,Z-AUC,[1]; measured here: PEO4 Z-AUC,-0.578
CC(=O)Nc1ccc(OC[C@](C)(O)C(=O)Nc2ccc([N+](=O)[O-])c(C(F)(F)F)c2)cc1,Z-AUC,[1],-0.618 (inactive)
same,Z-AUC,[1]; [5],-0.737
same,Z-AUC,[1]; measured here: PEO4 Z-AUC,-0.359
CCOC(=O)Nc1ccc(NCc2ccc(F)cc2)cc1N,Z-AUC,[1],-0.328 (inactive)
same,Z-AUC,[1]; [5],0.0556
same,Z-AUC,[1]; measured here: PEO4 Z-AUC,0.397
CCCCCC[C@H]1C(=O)O[C@H](C)[C@H](NC(=O)c2cccc(NC=O)c2O)C(=O)O[C@@H](C)[C@@H]1OC(=O)CC(C)C,Z-AUC,[1],-1.4 (inactive)
same,Z-AUC,[1]; [5],-1.96
same,Z-AUC,[1]; measured here: PEO4 Z-AUC,-1.72
O=S(=O)(CC1CS1)c1ccc(Oc2ccccc2)cc1 (stereo not given),Z-AUC,[1],1.02 (inactive)
same,Z-AUC,[1]; [5],1.86
same,Z-AUC,[1]; measured here: PEO4 Z-AUC,1.74
COc1ccc(N(C(=O)Oc2c(C)cccc2C)c2ccnc(Nc3ccc(N4CCN(C)CC4)cc3)n2)c(OC)c1,Z-AUC,[1],-0.241 (inactive)
same,Z-AUC,[1]; [5],0.364
same,Z-AUC,[1]; measured here: PEO4 Z-AUC,0.481
O=c1[nH]c2ccccc2n1C1CCN(Cc2ccc(-c3[nH]c4cc5ncnc5cc4nc3-c3ccccc3)cc2)CC1,Z-AUC,[1],-0.823 (inactive)
same,Z-AUC,[1]; [5],-0.392
same,Z-AUC,[1]; measured here: PEO4 Z-AUC,-0.582
C/C=C(/C)C(=O)O[C@H]1C(C)=C2[C@H]([C@@H]1OC(=O)CCCCCCC)[C@@](C)(OC(C)=O)C[C@H](OC(=O)CCC)[C@@]1(O)[C@H]2OC(=O)[C@@]1(C)O,Potency,[1],9.8 nM (active)
same,Z-AUC,[1]; [5],-2.42
same,Z-AUC,[1]; measured here: PEO4 Z-AUC,-2.66
O=C(Oc1ccc([N+](=O)[O-])cc1)N1CCN(Cc2cccc(Oc3ccccc3)c2)CC1,Z-AUC,[1],1.13 (inactive)
same,Z-AUC,[1]; [5],1.12
same,Z-AUC,[1]; measured here: PEO4 Z-AUC,1.4
COc1ccc2c(c[n+](C)c3c4cc5c(cc4ccc23)OCO5)c1OC,Z-AUC,[1],-0.492 (inactive)
same,Z-AUC,[1]; [5],0.375
same,Z-AUC,[1]; measured here: PEO4 Z-AUC,0.195
CN1CCN(c2ccc([N+](=O)[O-])c3no[n+]([O-])c23)CC1,Z-AUC,[1],1.21 (inactive)
same,Z-AUC,[1]; [5],1.82
same,Z-AUC,[1]; measured here: PEO4 Z-AUC,1.04
Cc1[nH]nc2ccc(-c3cncc(OC[C@@H](N)Cc4c[nH]c5ccccc45)c3)cc12,Z-AUC,[1],-2.34 (inactive)
same,Z-AUC,[1]; [5],-1.86
same,Z-AUC,[1]; measured here: PEO4 Z-AUC,-2.37
O=C(O)c1ccccc1O,outcome,[2],inactive
CC(C)(C)c1cc(C=C(C#N)C#N)cc(Br)c1O,Z-AUC,[1],1.28 (inactive)
same,Z-AUC,[1]; [5],1.11
same,Z-AUC,[1]; measured here: PEO4 Z-AUC,0.988
O=C(NCC1CCOCC1)c1cnc(Nc2ccc(Cl)cc2Cl)nc1C(F)(F)F,Z-AUC,[1],1.22 (inactive)
same,Z-AUC,[1]; [5],0.764
same,Z-AUC,[1]; measured here: PEO4 Z-AUC,1.04
CCN(CC)C(=O)c1ccc(C2=CC3(CCNCC3)Oc3cccc(O)c32)cc1,Z-AUC,[1],-0.151 (inactive)
same,Z-AUC,[1]; [5],0.834
same,Z-AUC,[1]; measured here: PEO4 Z-AUC,0.745
CN[C@@H]1Cc2cccc3[nH]c(=O)n(c23)C1,Z-AUC,[1],1.45 (inactive)
same,Z-AUC,[1]; [5],1.4
same,Z-AUC,[1]; measured here: PEO4 Z-AUC,1.34
C[C@](O)(COc1ccc(C#N)cc1)C(=O)Nc1ccc(C#N)c(C(F)(F)F)c1,Z-AUC,[1],0.66 (inactive)
same,Z-AUC,[1]; [5],0.716
same,Z-AUC,[1]; measured here: PEO4 Z-AUC,0.592
CCCN1CCO[C@@H]2c3cc(O)ccc3OC[C@H]21,Z-AUC,[1],0.538 (inactive)
same,Z-AUC,[1]; [5],0.85
same,Z-AUC,[1]; measured here: PEO4 Z-AUC,0.552
CCOC(=O)c1c(C(C#N)=CN)c2ccc(Cl)c(Cl)c2n1C,Z-AUC,[1],0.895 (inactive)
same,Z-AUC,[1]; [5],0.557
same,Z-AUC,[1]; measured here: PEO4 Z-AUC,0.414
CCNC(=O)C[C@@H]1N=C(c2ccc(Cl)cc2)c2cc(OC)ccc2-n2c(C)nnc21,Z-AUC,[1],-0.661 (inactive)
same,Z-AUC,[1]; [5],-0.0106
same,Z-AUC,[1]; measured here: PEO4 Z-AUC,-0.343
Cc1c(C(=O)Nc2cccc(C(F)(F)F)c2)cc(-c2ccccc2)n1CCCN1CCOCC1,Z-AUC,[1],-1.03 (inactive)
same,Z-AUC,[1]; [5],-0.727
same,Z-AUC,[1]; measured here: PEO4 Z-AUC,-1.05
C[C@]12CC[C@H]3[C@@H](CCC4=CC(=O)CC[C@@]43C)[C@H]1CC[C@H]2OC(=O)CCC1CCCC1,Z-AUC,[1],-0.757 (inactive)
same,Z-AUC,[1]; [5],-0.855
same,Z-AUC,[1]; measured here: PEO4 Z-AUC,-0.842
CC[C@@]1(O)C(=O)OCc2c1cc1n(c2=O)Cc2cc3ccccc3nc2-1,Potency,[1],38.9 nM (active)
COC(=O)[C@@H](N)CCCN=C(N)N[N+](=O)[O-],"activity, negative = inhibition",[3]; parasite line A,8.8% (inactive)
same,"activity, negative = inhibition",[3]; parasite line B,10.5% (inactive)
same,Potency,3D7,inactive
same,Potency,AS120,inactive
C#CC1(O)CCC2C3CCC4=CC(=O)CCC4(C)C3CCC21C (stereo not given),"activity, negative = inhibition",[3]; parasite line A,7.72% (inactive)
same,"activity, negative = inhibition",[3]; parasite line B,0.354% (inactive)
same,Potency,3D7,inactive
same,Potency,AS120,inactive
CC(N[C@H]1C[C@H]1c1ccccc1)c1ccc2c(c1)OCCO2 (stereo not given in full),z-score,[4]; [6],0.542
same,z-score,[4]; [7],0.0589
same,z-score,[4]; [8],0.597
COc1ccc(CC2NCCc3cc(OC)c(OC)cc32)cc1OC (stereo not given),z-score,[4]; [6],0.368
same,z-score,[4]; [7],0.055
same,z-score,[4]; [8],0.8
COC1=CC(C)=C[C@@H](C)[C@@H](O)[C@@H](C)CC(C)=CC=C[C@H](OC)[C@H]([C@@H](C)[C@@H](O)[C@H](C)[C@@]2(O)C[C@@H](O)[C@H](C)[C@@H](C(C)C)O2)OC1=O,Potency,[4]; TFE3-RCC UOK109 viability,26400 nM (active)
same,z-score,[4]; [6],-1.69
same,z-score,[4]; [7],-2.76
same,z-score,[4]; [8],-3.22
C#C[C@]1(O)C=C[C@@H]2[C@@H]3CCC4=CC(=O)CC[C@@H]4[C@H]3CC[C@@]21CC,z-score,[4]; [6],1.02
same,z-score,[4]; [7],0.666
same,z-score,[4]; [8],-1.42
C[C@H]([C@H](O)CCC(C)(C)O)[C@H]1CC[C@@]2(O)C3=CC(=O)[C@@H]4C[C@@H](O)[C@@H](O)C[C@]4(C)[C@@H]3CC[C@]12C,z-score,[4]; [6],0.847
same,z-score,[4]; [7],0.683
same,z-score,[4]; [8],-2.52
CC(=CCCC1=CCC(C2=CC(=O)OC2O)OC1O)CCC1=C(C)CCCC1(C)C (stereo not given),z-score,[4]; [6],0.667
same,z-score,[4]; [7],0.534
same,z-score,[4]; [8],-0.0671
CC(=Cc1csc(C)n1)[C@@H]1C[C@H]2O[C@@H]2CCC[C@H](C)[C@@H](O)[C@@H](C)C(=O)C(C)(C)[C@@H](O)CC(=O)O1,z-score,[4]; [6],-3.27
same,z-score,[4]; [7],-1.59
same,z-score,[4]; [8],-2.88
NC1CC1c1ccccc1 (stereo not given),z-score,[4]; [6],0.891
same,z-score,[4]; [7],0.509
same,z-score,[4]; [8],0.821
